From PubChem BioAssay (EPA / NIEHS) come the findings set out here.

Values joined by “and” are separate entries in the source; they are usually repeats but may differ in a detail not shown here. Identical values can stand only once. More than one record can exist for a structure, and the calls need not agree. Active and inactive are the calls of the source. Rule for the calls: active = hit-call score of the fitted dose curve at least 0.9, where 1 is the maximum; inconclusive = response in the unintended direction; inactive = score below 0.9.

The nature of the experiment: CPHEA_Stoker_NIS_Cytotoxicity: Cytotoxicity Assessment for CPHEA's Radioactive Iodide Uptake (RAIU) Assay for Sodium/Iodide Symporter (NIS) Inhibition, Stoker and Laws Labs (AID 2283897).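 For AC50: active means loss of ATP signal versus DMSO meaning cytotoxicity.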 Here is the method: CPHEA_Stoker_NIS is a cell-based, single-readout assay that uses hNIS-HEK293T-EPA, a novel human kidney cell line expressing human NIS, with measurements taken at 2 hours after chemical dosing in a 96-well plate. This radioactive iodide uptake (RAIU) assay is used to identify inhibitors of NIS-mediated iodide uptake. A parallel cytoxicity assay (Cell Titer Glo, Promega) was also run in the same cell line.CPHEA_Stoker_NIS_Cytotoxicity is one of 2 assay components measured from the CPHEA_Stoker_NIS assay. It is designed to make measurements of atp content, a form of viability reporter, as detected with bioluminescence signals by Luciferase-coupled ATP quantitation technology.Data from the assay component CPHEA_Stoker_NIS_Cytotoxicity was analyzed at the endpoint, CPHEA_Stoker_NIS_Cytotoxicity, in the positive analysis fitting direction relative to DMSO as the negative control and baseline of activity. Using a type of viability reporter, measures of ATP content for loss-of-signal activity can be used to understand the viability. To generalize the intended target to other relatable targets, this assay endpoint is annotated to the cell cycle intended target family, where the subfamily is cytotoxicity.
hNIS-HEK293T-EPA cells were seeded with a MultiFlo FX dispenser (BioTek, Winooski, VT) into ScintiPlate-96 microplates (Perkin Elmer, Waltham, MA) at a density of 4.0x10^4 cells per well in 200uL growth media and incubated for 40 hours before experimentation. On day of the assay, carrier-free 125I (Perkin-Elmer, Waltham, MA; specific activity: 17.4Ci/mg) was diluted with Hanks' balanced salt solution (Sigma, St. Louis, MO) supplemented with 10mM HEPES (uptake buffer; pH 7.4) at 5uCi/mL (288pg 125I/mL uptake buffer; 2.30nM). The assay was initiated by washing cells twice with 200uL uptake buffer using a 96-well Tecan HydroSpeed plate washer (Tecan, Mannedorf, Switzerland). Uptake buffer (59.7uL) was then added back to each well. Chemical samples (350nL at 200X) were administered using the HDR tool as previously described to achieve a 1X chemical/0.5% final DMSO concentration with subsequent addition of 10uL of 125I dilution (final [125I]: 329pM; 2.88pg/well) for a final reaction volume of 70uL/well. Cells were incubated at room temperature for 2 hours and then washed twice with 200uL ice cold uptake buffer. All uptake buffer was aspirated from wells, plates were sealed, and read on a MicroBeta2 plate reader (Perkin Elmer, Waltham, MA) using a detection protocol to measure CPM corresponding to intracellular 125I concentration. Each chemical concentration (0.001, 0.01, 0.1, 1.0, 10, and 100uM) was assayed in triplicate with three independent biological replicate plates (3 sequential cell passages). Additionally, a concentration response of NaClO4 (0.001, 0.01, 0.1, 1.0, 10, and 100uM) served as a positive control inhibition curve on each RAIU assay plate. DMSO control wells were assayed on each plate as a measure of maximum iodide uptake for normalization and determination of intra- and inter-assay variation. (Toxicol In Vitro, 2017, 40:66-78).
As for `CCOP(=S)(OCC)SCn1c(=O)oc2cc(Cl)ccc21`, the outcome was inactive.

Regarding `Oc1ccccc1-c1ccccc1`, the result was inactive. Still for that read-out and setting: in the case of `CN(C)C(=S)SSC(=S)N(C)C` it was “inactive”; in that of `OC(c1ccc(Cl)cc1)(c1cncnc1)c1ccccc1Cl` (centres undefined), “inactive”. On the same count and under the same terms, in the case of `CON(C)C(=O)Nc1ccc(Cl)c(Cl)c1` it was “inactive”.

For `COP(=S)(OC)Oc1nc(Cl)c(Cl)cc1Cl`, the outcome was inactive. For `Fc1ccc(Oc2ccnc3cc(Cl)cc(Cl)c23)cc1`, the outcome was inactive. The same measure, in the same setting: the result for `CC(C)(C)c1ccc(CSc2cnn(C(C)(C)C)c(=O)c2Cl)cc1` reads “inactive”. Same read-out and setting: the result for `CCCC1COC(Cn2cncn2)(c2ccc(Cl)cc2Cl)O1` (centres undefined) reads “inactive”; that for `CCCCOC(=O)c1ccccc1C(=O)OCCCC`, “inactive”. Regarding `CCc1nn(C)c(C(=O)NCc2ccc(C(C)(C)C)cc2)c1Cl`, the AC50 was 9.92 µM (active).

As for `COc1nc(NC(C)C)nc(NC(C)C)n1`, the outcome was inactive. Take `O=C(Nc1ccccc1)Nc1ccnc(Cl)c1`: the half-maximal activity concentration (AC50) was 40.1 µM (active). With `C=CCC1=C(C)C(OC(=O)C2C(C=C(C)C)C2(C)C)CC1=O` (centres undefined), the AC50 was 1.04 µM (active) and 50 µM (active); the outcome was inactive. As for `CCCCNC(=O)OCC#CI`, the result was inactive. On the same count and under the same terms, in the case of `CC(C)Oc1cc(-n2nc(C(C)(C)C)oc2=O)c(Cl)cc1Cl` it was “inactive”; in that of `C#CCOS(=O)OC1CCCCC1Oc1ccc(C(C)(C)C)cc1` (centres undefined), “inactive”. In the case of `CC1COC(Cn2cncn2)(c2ccc(Oc3ccc(Cl)cc3)cc2Cl)O1` (centres undefined), the AC50 is 29 µM (active). As to `COC(=O)N(OC)c1ccccc1COc1ccn(-c2ccc(Cl)cc2)n1`, the outcome was inactive.

Regarding `Cc1ccc(-c2c(Cl)nc(C#N)n2S(=O)(=O)N(C)C)cc1`, the result was inactive.

Take `COc1ccc(C(c2ccc(OC)cc2)C(Cl)(Cl)Cl)cc1`: the outcome was inactive. Same read-out and setting: in the case of `N#Cc1cc(Br)c(O)c(Br)c1` it was “inactive”; in that of `CCCN(CCC)c1c([N+](=O)[O-])cc(S(N)(=O)=O)cc1[N+](=O)[O-]`, “inactive”. In the case of `N#CC(CCc1ccc(Cl)cc1)(Cn1cncn1)c1ccccc1` (centres undefined), the concentration at half-maximal activity (AC50) was 60.2 µM (active). In the case of `C=CC1(C)OC(=O)N(c2cc(Cl)cc(Cl)c2)C1=O` (centres undefined), the outcome was inactive. Still for that read-out and setting: the result for `Cc1c(F)c(F)c(COC(=O)C2C(/C=C(\Cl)C(F)(F)F)C2(C)C)c(F)c1F` (centres undefined) reads “inactive”; that for `CS/C(C)=N/OC(=O)N(C)SN(C)C(=O)O/N=C(\C)SC`, “inactive”. As for `CCOC(=O)CC(SP(=S)(OC)OC)C(=O)OCC` (centres undefined), the result was inactive.

Regarding `CCON=C(CC)C1=C(O)CC(c2c(C)cc(C)cc2C)CC1=O` (centres undefined), the outcome was inactive. As for `N#Cc1nn(-c2c(Cl)cc(C(F)(F)F)cc2Cl)c(N)c1S(=O)C(F)(F)F` (centres undefined), the outcome was inactive. On the same count and under the same terms, in the case of `C=CCC1=C(C)[C@@H](OC(=O)[C@@H]2[C@@H](C=C(C)C)C2(C)C)CC1=O` it was “inactive”; in that of `CCOC(=O)C(Cl)Cc1cc(-n2nc(C)n(C(F)F)c2=O)c(F)cc1Cl` (centres undefined), “inactive”; in that of `COC(=O)C(C)Oc1ccc(Oc2ccc(Cl)cc2Cl)cc1` (centres undefined), “inactive”.
